Hits are enriched below; roughly 14% of the tested compounds scored in any of these assays.
HCMV inh: inhibitors of human cytomegalovirus; HFF cells, HCMV-luciferase reporter, 72 h; hits give low values; activity change, negative = inhibition, % at 57.5 µM; actives 4.5% (n = 410,000); in the data active = activity change below about -60%; inconclusive = no clear call, values can overlap the other calls; inactive = above about -39%
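HFF cells seeded 16 h at 37C, treated with compounds, infected with luciferase-reporter HCMV at MOI 1 PFU/cell; luciferase read at 72 h post infection, normalized to buffer-only and Salinomycin controls.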
Pf growth 96h: P. falciparum growth inhibition at 96 hours; P. falciparum luciferase reporter growth, 96 h; Potency, µM (doses to about 28.7 µM), inactives show at the top dose activity change, negative = inhibition, most hits filed as inhibitors; actives 6.9% (n = 320,000); also: potency is read from the fitted curve at half-maximal effect
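96 h incubation, 37 C, 5% CO2, of luciferase-reporter P. falciparum-infected RBCs (2% hematocrit, 0.05% parasitemia final) with test compounds; endpoint luminescence.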
FBPA Giardia inh: blocks Giardia fructose-bisphosphate aldolase activity; A8B2U2; purified Giardia FBPA; Potency, µM (titrated, usually from 59.6 µM), for inactives: at the highest dose activity, negative = inhibition, most hits filed as inhibitors; actives 0.71% (n = 290,000); also: potency is read from the fitted curve at half-maximal effect; nearly all actives have a fitted effect of over 55% in size
Target sequence (A8B2U2 whole entry, looked up): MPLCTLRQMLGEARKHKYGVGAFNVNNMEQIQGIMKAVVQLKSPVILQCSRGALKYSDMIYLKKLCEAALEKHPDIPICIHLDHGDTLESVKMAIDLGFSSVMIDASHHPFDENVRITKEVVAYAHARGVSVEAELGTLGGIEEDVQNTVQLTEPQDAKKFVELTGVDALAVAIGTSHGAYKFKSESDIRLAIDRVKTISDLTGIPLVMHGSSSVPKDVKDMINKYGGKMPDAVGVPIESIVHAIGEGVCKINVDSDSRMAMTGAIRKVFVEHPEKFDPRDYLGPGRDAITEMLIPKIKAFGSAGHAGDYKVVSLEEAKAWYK
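40 nM FBPA preincubated 10 min at RT with compound (up to 57.5 uM final), then substrate plus GAPDH/TPI/NAD/arsenate coupling and diaphorase/resazurin added. Fluorescence read after 20 min at RT, 525/598 nm.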
Sm TGR inh: inhibitors of Schistosoma mansoni thioredoxin glutathione reductase; Q962Y6; purified TGR, DTNB reduction, TNB absorbance 405 nm; Potency, µM (top dose mostly 114 µM), without a hit: at the highest dose activity change, negative = inhibition, actives largely listed as inhibitors; actives 3% (n = 360,000); also: potency is read from the fitted curve at half-maximal effect; nearly all actives have a fitted effect of over 60% in size
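Kinetic colorimetric format: TGR-catalysed, NADPH-driven DTNB reduction monitored via TNB absorbance. Enzyme dispensed at 20 nM; compound exposure 15 min at room temperature before reaction start.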
Pf growth 48h: P. falciparum growth inhibition at 48 hours (one generation); P. falciparum luciferase growth in erythrocytes, 48 h; actives 5.9% (n = 310,000); Potency, µM (doses to about 28.7 µM), without a hit: top-dose activity change, negative = inhibition, actives largely listed as inhibitors; also: potency is read from the fitted curve at half-maximal effect
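First compound was added to culture medium, then infected red cells at 0.1% parasitemia and 2% hematocrit (final). After incubation at 37 C under 5% CO2, luciferase detection reagent was dispensed and light output recorded.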
* = called active by the depositor. Unless noted, calls follow the shape of the dose curve; as a rule, active = well fitted curve in the direction sought with a large enough effect; inconclusive = small, poorly fitted or top-dose-only effect, or another doubt; inactive = no such curve, though single readings can be large; an effect the other way counts as inactive or inconclusive. % is scaled to controls: 0 for no effect and ±100 for the full control effect.

How did CCN(C(=O)COC(=O)CCOc1ccc(C(C)(C)C)cc1)c1c(N)n(Cc2ccccc2)c(=O)[nH]c1=O do in these assays?
HCMV inh: -66*

Results for O=C(/C=C/c1ccco1)Nc1ccc(CN2CCOCC2)cc1 ?
HCMV inh: 38; Pf growth 96h: 169%; FBPA Giardia inh: 5%; Sm TGR inh: 20µM*; Pf growth 48h: 226%

How did Cc1ccc(S(=O)(=O)N2CCC(C(=O)Nc3cc(C(F)(F)F)ccc3N3CCOCC3)CC2)cc1C do in these assays?
HCMV inh: -37; Pf growth 96h: 9.3µM*; Sm TGR inh: 1%; Pf growth 48h: inconclusive

What do the screens show for `CCOc1cc(-c2ccccc2)nc2c1CN(S(=O)(=O)c1ccc(C)cc1)C(c1cccc(Cl)c1)C2` (stereo not drawn)?
HCMV inh: -39

Results for O=C(NCc1ccccn1)C1CCC(=O)N1C1CCCCC1 (stereo not drawn) ?
HCMV inh: 33; Pf growth 96h: 1.9µM*; FBPA Giardia inh: -3%; Sm TGR inh: -5%

What do the screens show for `Cc1cccc(CN2CCCC(C(=O)Nc3ccccc3Oc3cccnc3)C2)c1` (stereo not drawn)?
HCMV inh: -28; Pf growth 96h: -5%; FBPA Giardia inh: -3%; Sm TGR inh: -22%; Pf growth 48h: 9.3µM*

Results for O=C(NC1CCCC1)C1CCN(C(=O)NCc2ccccc2)CC1 ?
HCMV inh: -63*; Pf growth 96h: -29%; FBPA Giardia inh: 6%; Sm TGR inh: 11%; Pf growth 48h: 12%

Results for Cc1cc(C)c(C(=O)/C=C/c2ccc3c(c2)OCO3)c(=O)[nH]1 ?
HCMV inh: -101*; Pf growth 96h: 69%; FBPA Giardia inh: -15%; Sm TGR inh: -25%; Pf growth 48h: 0%

How did Nc1ncnc(Oc2ccccc2F)c1[N+](=O)[O-] do in these assays?
HCMV inh: -15; Pf growth 96h: -15%; FBPA Giardia inh: 6%; Sm TGR inh: inconclusive; Pf growth 48h: -5%

How did CCOc1ccccc1N(CC(=O)NCCSCc1ccco1)S(=O)(=O)c1ccccc1 do in these assays?
HCMV inh: -15; Pf growth 96h: 10%; FBPA Giardia inh: 1%; Sm TGR inh: 40µM*; Pf growth 48h: 8.3µM*

What do the screens show for `CC[C@@H](C)[C@@H](C(=O)N1CCN(C(=O)OC(C)(C)C)CC1)n1cc(CCCCNC(=O)OC(C)(C)C)nn1`?
HCMV inh: -27; Pf growth 96h: inconclusive; FBPA Giardia inh: 6%; Sm TGR inh: -9%; Pf growth 48h: inconclusive

What do the screens show for `CC(C)N1CCN(Cc2c[nH]c3ccccc23)CC1CCO` (stereo not drawn)?
HCMV inh: 12; Pf growth 96h: 1%; FBPA Giardia inh: 1%; Sm TGR inh: 0%; Pf growth 48h: 18%

What do the screens show for `C=CCOC(=O)N[C@H](/C(C(=O)OC)=C(\C)NCc1ccccc1)c1ccc(C)cc1`?
FBPA Giardia inh: -4%

Results for CC(NC(=O)NC(N)=O)(C(F)(F)F)C(F)(F)F ?
HCMV inh: -29; Pf growth 96h: 7.4µM*; FBPA Giardia inh: 0%; Sm TGR inh: 6%; Pf growth 48h: 23%

Results for CN(C)CCNc1cc(-c2ccncc2)nc2ccccc12 ?
HCMV inh: 34; Pf growth 96h: 3.3µM*; FBPA Giardia inh: -16%; Sm TGR inh: inconclusive; Pf growth 48h: 12µM*

Results for Cc1c(F)cccc1NS(=O)(=O)c1ccc2c(c1)c(=O)n(C)c(=O)n2C ?
HCMV inh: inconclusive; Pf growth 96h: inconclusive; FBPA Giardia inh: 6%; Sm TGR inh: -1%; Pf growth 48h: -13%

How did CCc1sc(C(=O)N(CCOC)c2c(N)n(Cc3ccccc3)c(=O)[nH]c2=O)cc1C do in these assays?
HCMV inh: -16

Results for Cc1cc(NC(=O)CCC(=O)N(c2ccccc2)C(C(=O)NC2CCCCC2)c2cccs2)no1 (stereo not drawn) ?
HCMV inh: -65*; Pf growth 96h: 8.3µM*; FBPA Giardia inh: 3%; Sm TGR inh: -2%; Pf growth 48h: inconclusive

What do the screens show for `CCN(CC)CCN(C(=O)c1ccc2c(c1)CCCC2)c1nc2ccc(F)cc2s1`?
HCMV inh: 0; Pf growth 96h: inconclusive; FBPA Giardia inh: -19%; Sm TGR inh: -11%; Pf growth 48h: inconclusive

How did Cc1cc(CNC(=O)CC2C(=O)NCCN2Cc2ccccc2)nn1C (stereo not drawn) do in these assays?
HCMV inh: 9; Pf growth 96h: inconclusive; Sm TGR inh: inconclusive; Pf growth 48h: -9%

What do the screens show for `Cc1ccc(CN2CCN(Cc3ccc4cc(F)ccc4n3)CC2CCO)o1` (stereo not drawn)?
HCMV inh: -14; Pf growth 96h: inconclusive; FBPA Giardia inh: -12%; Sm TGR inh: 18µM*; Pf growth 48h: 18%

What do the screens show for `COCCCn1c(-c2ccc(OC)cc2)cc(C(=O)NC2CCCCCCC2)c1C`?
HCMV inh: -65*; Pf growth 96h: 15µM*; FBPA Giardia inh: 2%; Sm TGR inh: -18%; Pf growth 48h: 13µM*

What do the screens show for `CCOC(=O)N1CCC(NC(=O)c2cc(S(=O)(=O)N3CCCC3)cn2C)CC1`?
HCMV inh: -8; Pf growth 96h: 0.41µM*; FBPA Giardia inh: -1%; Sm TGR inh: -30%; Pf growth 48h: 7.4µM*

What do the screens show for `COCCNc1nc(N)c([N+](=O)[O-])c(NCc2ccccc2)n1`?
HCMV inh: 59; Pf growth 96h: inconclusive; FBPA Giardia inh: -2%; Sm TGR inh: -11%; Pf growth 48h: inconclusive

What do the screens show for `Cc1ccc(OCC(=O)NC(=S)Nc2ccccn2)c(Br)c1`?
HCMV inh: -63*; Pf growth 96h: 195%; Sm TGR inh: -3%; Pf growth 48h: 133%

How did CCCCn1c(N)c(N(CC(C)C)C(=O)CCCc2nc3ccccc3s2)c(=O)[nH]c1=O do in these assays?
HCMV inh: -15; Pf growth 96h: inconclusive; Sm TGR inh: -3%; Pf growth 48h: inconclusive

How did COc1ccc(OC)c(C2CC(c3c(-c4ccccc4)c4cc(Cl)ccc4[nH]c3=O)=NN2S(C)(=O)=O)c1 (stereo not drawn) do in these assays?
HCMV inh: -5; Pf growth 96h: 2.1µM*; FBPA Giardia inh: -6%; Sm TGR inh: 3%; Pf growth 48h: 9.3µM*

Results for COc1cc2nc(CN3CCN(S(=O)(=O)c4ccc(C)c(C)c4)CC3)[nH]c(=O)c2cc1OC ?
HCMV inh: -22; Pf growth 96h: inconclusive; FBPA Giardia inh: -7%; Sm TGR inh: -28%; Pf growth 48h: 9.3µM*

Results for O=C(Nc1ccc([N+](=O)[O-])cc1Br)c1cc2ccccc2nc1Cl ?
HCMV inh: inconclusive; Pf growth 96h: 0.33µM*; FBPA Giardia inh: 3%; Sm TGR inh: -5%; Pf growth 48h: 0.19µM*

How did O=S1(=O)CC(N2CCN(CCO)CC2)CN1Cc1cn(Cc2cccc(C(F)(F)F)c2)nn1 (stereo not drawn) do in these assays?
HCMV inh: -1

Bioassay records from PubChem.
